From the supplement of paper PMC11732987, “Enantioselective OTUD7B fragment discovery through chemoproteomics screening and high-throughput optimisation” (Communications Chemistry, 2025)

What was measured:
Test in all cases: log2 ratio of Biotin-Ahx-Ub-VS probe labelling (fragment/DMSO); higher = less target engagement (more negative = stronger competition), active = hit call of the paper (q ≤ 0.05, log2 ratio ≤ -1)
Settings in all cases: compound concentration: 200 uM; treatment time: 3 h
USP19 = molecular target: T1, USP19 (UniProt O94966)
T1 sequence (whole entry): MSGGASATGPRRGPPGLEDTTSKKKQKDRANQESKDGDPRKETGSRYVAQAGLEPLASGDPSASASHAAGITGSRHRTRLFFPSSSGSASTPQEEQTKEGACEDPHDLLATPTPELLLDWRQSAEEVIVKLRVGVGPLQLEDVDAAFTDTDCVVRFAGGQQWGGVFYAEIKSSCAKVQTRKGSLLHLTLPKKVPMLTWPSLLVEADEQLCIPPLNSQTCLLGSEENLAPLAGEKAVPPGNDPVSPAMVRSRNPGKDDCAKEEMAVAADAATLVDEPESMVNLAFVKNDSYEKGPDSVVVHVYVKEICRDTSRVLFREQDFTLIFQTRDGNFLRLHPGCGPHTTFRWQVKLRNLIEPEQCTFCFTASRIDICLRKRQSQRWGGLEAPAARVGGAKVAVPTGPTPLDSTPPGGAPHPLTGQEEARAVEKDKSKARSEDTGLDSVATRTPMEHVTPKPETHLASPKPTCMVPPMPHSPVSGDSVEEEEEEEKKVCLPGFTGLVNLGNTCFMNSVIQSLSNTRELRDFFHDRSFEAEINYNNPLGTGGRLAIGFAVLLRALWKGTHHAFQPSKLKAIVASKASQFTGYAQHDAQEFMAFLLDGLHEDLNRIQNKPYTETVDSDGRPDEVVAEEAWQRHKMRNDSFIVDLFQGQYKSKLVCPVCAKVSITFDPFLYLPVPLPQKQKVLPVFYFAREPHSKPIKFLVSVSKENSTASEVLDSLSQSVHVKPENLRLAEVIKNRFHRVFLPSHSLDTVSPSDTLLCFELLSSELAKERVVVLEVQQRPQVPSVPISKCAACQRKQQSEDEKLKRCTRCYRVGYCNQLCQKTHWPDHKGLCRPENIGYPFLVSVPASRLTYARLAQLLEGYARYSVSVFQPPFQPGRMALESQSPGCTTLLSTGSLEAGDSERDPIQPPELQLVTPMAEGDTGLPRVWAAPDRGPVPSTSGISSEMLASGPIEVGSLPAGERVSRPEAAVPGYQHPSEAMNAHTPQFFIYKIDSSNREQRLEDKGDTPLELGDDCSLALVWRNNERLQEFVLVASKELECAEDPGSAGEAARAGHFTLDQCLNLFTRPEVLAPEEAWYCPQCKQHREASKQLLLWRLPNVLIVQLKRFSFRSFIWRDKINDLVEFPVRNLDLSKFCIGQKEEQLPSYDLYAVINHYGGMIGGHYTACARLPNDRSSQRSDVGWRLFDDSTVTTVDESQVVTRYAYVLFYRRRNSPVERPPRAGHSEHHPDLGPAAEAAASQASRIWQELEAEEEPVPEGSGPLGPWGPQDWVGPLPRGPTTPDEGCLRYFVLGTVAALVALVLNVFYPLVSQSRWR
Procedure, shortened: (§1)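 Each value is an average log2 ratio of fragment to vehicle, tested by unpaired t-test. The underlying Spectronaut label-free quantities were global-median-normalised, and only proteins with ≥2 unique peptides were included. Triplicate HEK293T lysate samples (495 µg) were exposed to fragment at 200 µM or vehicle for 3 h, then to Biotin-Ahx-Ub-VS at 0.5 µM final for 1 h, before NeutrAvidin enrichment of labelled DUBs, LysC and trypsin digestion, and diaPASEF LC-MS/MS.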

USP22 = molecular target: T2, USP22 (UniProt Q9UPT9)
T2 sequence (whole entry): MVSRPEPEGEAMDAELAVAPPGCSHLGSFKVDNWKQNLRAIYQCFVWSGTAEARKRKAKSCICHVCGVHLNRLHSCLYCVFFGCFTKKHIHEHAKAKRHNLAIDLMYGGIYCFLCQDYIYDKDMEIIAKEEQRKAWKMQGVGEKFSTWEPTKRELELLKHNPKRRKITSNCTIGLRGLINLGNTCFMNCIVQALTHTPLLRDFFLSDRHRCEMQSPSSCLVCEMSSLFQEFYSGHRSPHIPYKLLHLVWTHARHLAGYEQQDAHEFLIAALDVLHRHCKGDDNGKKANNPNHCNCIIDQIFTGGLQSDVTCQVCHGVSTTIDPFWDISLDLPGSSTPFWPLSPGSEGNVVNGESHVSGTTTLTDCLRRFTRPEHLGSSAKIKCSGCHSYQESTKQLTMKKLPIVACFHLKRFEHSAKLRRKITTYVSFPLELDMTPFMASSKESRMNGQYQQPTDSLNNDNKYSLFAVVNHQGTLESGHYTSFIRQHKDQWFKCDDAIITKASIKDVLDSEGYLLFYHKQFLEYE
Procedure, shortened: as §1

USP24 = USP24 (UniProt Q9UPU5)
Procedure, shortened: as §1

USP25 = molecular target: T3, USP25 (UniProt Q9UHP3)
T3 sequence (whole entry): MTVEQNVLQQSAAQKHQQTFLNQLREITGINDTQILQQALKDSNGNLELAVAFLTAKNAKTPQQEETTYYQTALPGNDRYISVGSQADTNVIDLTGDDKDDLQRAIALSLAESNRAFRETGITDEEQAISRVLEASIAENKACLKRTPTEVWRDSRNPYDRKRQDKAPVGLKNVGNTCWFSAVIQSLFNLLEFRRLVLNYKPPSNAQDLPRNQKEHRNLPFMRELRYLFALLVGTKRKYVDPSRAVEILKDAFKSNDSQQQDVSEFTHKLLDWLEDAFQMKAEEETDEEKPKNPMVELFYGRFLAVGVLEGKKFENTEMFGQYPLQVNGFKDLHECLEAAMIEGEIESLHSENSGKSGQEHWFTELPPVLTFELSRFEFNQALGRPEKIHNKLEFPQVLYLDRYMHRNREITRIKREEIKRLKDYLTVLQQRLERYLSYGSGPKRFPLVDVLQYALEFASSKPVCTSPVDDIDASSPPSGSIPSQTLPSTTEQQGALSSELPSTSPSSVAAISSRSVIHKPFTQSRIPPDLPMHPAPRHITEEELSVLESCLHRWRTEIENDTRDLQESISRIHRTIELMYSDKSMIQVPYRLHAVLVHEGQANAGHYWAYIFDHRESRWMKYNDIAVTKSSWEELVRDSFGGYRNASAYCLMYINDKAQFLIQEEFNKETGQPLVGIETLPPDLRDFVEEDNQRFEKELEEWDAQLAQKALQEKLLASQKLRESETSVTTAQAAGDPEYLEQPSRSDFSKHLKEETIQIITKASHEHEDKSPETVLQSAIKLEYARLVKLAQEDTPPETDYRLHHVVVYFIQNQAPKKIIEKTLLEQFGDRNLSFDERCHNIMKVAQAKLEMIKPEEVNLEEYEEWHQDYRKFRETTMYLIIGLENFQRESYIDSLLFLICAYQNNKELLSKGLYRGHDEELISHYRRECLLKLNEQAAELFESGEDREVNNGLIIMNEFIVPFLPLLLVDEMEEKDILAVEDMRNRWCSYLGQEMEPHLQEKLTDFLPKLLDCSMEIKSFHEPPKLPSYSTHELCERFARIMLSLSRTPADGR
Procedure, shortened: as §1

USP28 = molecular target: T4, USP28 (UniProt Q96RU2)
T4 sequence (whole entry): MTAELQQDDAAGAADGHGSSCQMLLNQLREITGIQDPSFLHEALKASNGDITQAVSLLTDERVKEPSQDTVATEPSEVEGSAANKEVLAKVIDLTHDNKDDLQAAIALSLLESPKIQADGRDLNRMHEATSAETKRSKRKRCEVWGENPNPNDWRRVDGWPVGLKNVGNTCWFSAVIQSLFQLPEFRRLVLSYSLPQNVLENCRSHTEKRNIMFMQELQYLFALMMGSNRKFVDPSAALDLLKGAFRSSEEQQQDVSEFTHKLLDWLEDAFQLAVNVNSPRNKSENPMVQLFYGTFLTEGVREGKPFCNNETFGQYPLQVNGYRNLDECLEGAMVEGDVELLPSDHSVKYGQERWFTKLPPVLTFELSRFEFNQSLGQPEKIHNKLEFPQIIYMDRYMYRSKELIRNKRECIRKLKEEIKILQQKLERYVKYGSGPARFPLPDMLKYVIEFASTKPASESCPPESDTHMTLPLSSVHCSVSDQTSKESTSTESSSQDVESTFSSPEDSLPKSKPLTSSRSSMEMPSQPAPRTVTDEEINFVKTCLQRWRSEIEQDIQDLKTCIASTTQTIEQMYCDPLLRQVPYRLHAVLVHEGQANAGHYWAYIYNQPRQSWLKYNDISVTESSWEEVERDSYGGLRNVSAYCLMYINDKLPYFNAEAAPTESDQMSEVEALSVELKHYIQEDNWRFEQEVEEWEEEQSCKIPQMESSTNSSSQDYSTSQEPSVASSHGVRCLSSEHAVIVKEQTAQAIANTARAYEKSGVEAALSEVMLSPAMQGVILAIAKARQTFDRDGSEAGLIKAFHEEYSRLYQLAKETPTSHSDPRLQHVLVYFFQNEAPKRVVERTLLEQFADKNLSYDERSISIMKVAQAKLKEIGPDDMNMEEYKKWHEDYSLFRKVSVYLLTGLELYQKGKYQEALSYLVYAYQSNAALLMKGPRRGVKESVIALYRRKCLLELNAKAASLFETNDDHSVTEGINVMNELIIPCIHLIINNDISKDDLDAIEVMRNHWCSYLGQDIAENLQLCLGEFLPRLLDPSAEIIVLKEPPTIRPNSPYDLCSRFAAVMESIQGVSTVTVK
Procedure, shortened: as §1

Measured: log2 ratio of Biotin-Ahx-Ub-VS probe labelling

Sequence of USP24 (Q9UPU5 whole entry): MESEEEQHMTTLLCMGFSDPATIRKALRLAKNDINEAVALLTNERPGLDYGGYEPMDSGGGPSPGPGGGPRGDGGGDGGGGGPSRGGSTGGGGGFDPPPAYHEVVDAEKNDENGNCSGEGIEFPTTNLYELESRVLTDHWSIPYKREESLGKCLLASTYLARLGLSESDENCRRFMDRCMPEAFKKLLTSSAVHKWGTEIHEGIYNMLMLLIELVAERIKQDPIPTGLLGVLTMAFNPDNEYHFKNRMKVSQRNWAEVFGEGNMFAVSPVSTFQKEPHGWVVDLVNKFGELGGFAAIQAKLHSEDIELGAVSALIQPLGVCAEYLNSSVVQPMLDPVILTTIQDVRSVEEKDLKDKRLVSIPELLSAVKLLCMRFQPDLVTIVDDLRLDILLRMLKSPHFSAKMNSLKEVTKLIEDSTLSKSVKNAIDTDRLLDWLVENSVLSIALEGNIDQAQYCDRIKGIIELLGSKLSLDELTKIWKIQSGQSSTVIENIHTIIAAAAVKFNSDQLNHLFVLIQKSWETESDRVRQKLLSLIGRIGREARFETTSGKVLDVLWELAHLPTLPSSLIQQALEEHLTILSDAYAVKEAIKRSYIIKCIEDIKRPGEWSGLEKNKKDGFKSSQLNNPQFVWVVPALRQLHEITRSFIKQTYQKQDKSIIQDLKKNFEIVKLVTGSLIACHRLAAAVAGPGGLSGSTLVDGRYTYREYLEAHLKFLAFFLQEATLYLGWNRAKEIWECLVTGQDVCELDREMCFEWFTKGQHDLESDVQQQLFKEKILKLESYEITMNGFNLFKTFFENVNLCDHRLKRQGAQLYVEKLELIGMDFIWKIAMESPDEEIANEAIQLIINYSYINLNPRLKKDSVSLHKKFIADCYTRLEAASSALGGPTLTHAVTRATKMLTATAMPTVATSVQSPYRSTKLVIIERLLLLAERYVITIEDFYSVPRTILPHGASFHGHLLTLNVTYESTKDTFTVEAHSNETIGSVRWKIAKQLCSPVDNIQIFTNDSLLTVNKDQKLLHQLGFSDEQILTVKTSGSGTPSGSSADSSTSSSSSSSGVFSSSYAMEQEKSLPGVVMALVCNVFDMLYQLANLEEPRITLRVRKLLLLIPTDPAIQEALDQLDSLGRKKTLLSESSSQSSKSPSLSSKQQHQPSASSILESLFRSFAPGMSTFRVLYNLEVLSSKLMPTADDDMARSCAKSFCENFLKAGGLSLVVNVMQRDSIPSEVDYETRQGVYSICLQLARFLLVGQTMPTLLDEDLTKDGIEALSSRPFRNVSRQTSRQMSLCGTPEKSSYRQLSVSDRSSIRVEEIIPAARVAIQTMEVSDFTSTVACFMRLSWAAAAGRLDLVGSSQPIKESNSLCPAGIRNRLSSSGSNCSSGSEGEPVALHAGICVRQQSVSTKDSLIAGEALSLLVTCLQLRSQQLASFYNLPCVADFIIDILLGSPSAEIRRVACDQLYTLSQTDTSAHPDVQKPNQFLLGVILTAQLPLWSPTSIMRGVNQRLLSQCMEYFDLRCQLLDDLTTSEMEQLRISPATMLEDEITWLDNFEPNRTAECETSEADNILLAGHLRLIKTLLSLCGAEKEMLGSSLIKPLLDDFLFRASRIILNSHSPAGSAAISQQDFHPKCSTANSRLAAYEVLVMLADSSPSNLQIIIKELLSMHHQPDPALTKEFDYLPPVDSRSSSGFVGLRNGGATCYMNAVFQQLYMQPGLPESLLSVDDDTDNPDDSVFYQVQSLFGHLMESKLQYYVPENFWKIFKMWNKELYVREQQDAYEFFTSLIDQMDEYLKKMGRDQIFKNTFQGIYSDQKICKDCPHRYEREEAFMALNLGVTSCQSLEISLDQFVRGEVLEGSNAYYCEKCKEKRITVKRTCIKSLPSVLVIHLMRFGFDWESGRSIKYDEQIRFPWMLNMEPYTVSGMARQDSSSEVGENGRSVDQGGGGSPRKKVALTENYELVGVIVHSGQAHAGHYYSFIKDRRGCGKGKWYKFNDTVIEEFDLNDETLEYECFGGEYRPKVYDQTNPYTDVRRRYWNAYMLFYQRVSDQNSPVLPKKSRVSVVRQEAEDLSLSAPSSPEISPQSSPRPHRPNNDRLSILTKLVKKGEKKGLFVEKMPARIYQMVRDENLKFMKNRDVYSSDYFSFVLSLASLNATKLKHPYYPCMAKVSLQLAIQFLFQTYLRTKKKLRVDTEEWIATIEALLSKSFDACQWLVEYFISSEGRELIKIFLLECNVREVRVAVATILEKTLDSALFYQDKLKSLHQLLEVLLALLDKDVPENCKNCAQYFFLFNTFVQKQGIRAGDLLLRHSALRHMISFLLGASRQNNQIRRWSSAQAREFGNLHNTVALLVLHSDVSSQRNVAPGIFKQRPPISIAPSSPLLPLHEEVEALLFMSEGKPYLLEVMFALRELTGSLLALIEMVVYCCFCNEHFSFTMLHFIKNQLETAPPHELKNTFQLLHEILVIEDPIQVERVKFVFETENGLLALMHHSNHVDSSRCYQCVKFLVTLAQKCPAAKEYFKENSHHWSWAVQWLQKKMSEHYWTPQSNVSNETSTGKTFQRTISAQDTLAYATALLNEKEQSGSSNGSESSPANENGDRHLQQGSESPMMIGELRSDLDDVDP

CC1(NC(=O)CCl)CCS(=O)(=O)C1 (stereo not given)
inactive: USP19 -0.59 | USP22 -0.238 | USP24 -0.659 | USP25 -0.695 | USP28 -0.835
